As a reminder, the AC50 is the concentration at which the activity in the assay is half-maximal.

Activity calls are given as the source filed them. How the source made its calls: active means hit-call score of the fitted dose curve at least 0.9, where 1 is the maximum; inactive means score below 0.9.

Holding throughout (settings): mRNA level, 48 h; actives raise or lower the signal
Read-out in assay [1]: Glutathione S-transferase M3 (GSTM3), GSTM3 (gene 2947)
Put plainly: LTEA_HepaRG_GSTM3: Life Technologies and Expression Analysis (LTEA) Assay for Glutathione S-transferase M3 (GSTM3) using HepaRG (AID 2283501). The gist of the method: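 qRT-PCR read-out of GSTM3 transcript, normalized to three housekeeping genes, from human HepaRG cells after 48 h chemical exposure. Eight-point half-log series, top 100 uM, 0.5% DMSO vehicle; gain or loss fitted relative to DMSO baseline.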

Read-out in assay [2]: Heat shock 70 kDa protein 1 (HSPA1A), gene 3303
Put plainly: LTEA_HepaRG_HSPA1A: Life Technologies and Expression Analysis (LTEA) Assay for Heat shock 70 kDa protein 1 (HSPA1A) using HepaRG (AID 2283502). In a few lines:
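HSPA1A expression measured by qRT-PCR with ACTB/GAPDH/POLR2A normalization; curves fitted in both directions relative to DMSO vehicle. Exposure: 48 h in HepaRG cells, duplicate 8-point half-log series from 100 uM, 0.5% DMSO, serum-free induction medium.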

Read-out in assay [3]: Hypoxia-inducible factor 1-alpha (Homo sapiens) (UniProt Q16665)
The assay can be described thus: LTEA_HepaRG_HIF1A: Life Technologies and Expression Analysis (LTEA) Assay for Hypoxia-inducible factor 1 (HIF1A) Trancription factor using HepaRG (AID 2283503). The gist of the method: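 HIF1A transcript level read by qRT-PCR (ACTB, GAPDH, POLR2A normalization) after 48 h chemical exposure of HepaRG cultures. Eight half-log concentrations, top 100 uM, 0.5% DMSO vehicle, duplicates; bidirectional curve fit against DMSO baseline.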

Read-out in assay [4]: 3-Hydroxy-3-Methylglutaryl-CoA Synthase 2 (HMGCS2), HMGCS2 (gene 3158)
Put plainly: LTEA_HepaRG_HMGCS2: Life Technologies and Expression Analysis (LTEA) Assay for 3-Hydroxy-3-Methylglutaryl-CoA Synthase 2 (HMGCS2) using HepaRG (AID 2283504). The gist of the method:
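qRT-PCR read-out of HMGCS2 transcript, normalised to three housekeeping genes, in HepaRG cells after 48 h chemical exposure. Eight-point curves from 100 uM, half-log dilutions, 0.5% DMSO vehicle; gain or loss fitted relative to DMSO baseline.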

Read-out in a further assay: HGF (gene 3082)
The assay can be described thus: LTEA_HepaRG_HGF: Life Technologies and Expression Analysis (LTEA) Assay for Hepatocyte Growth Facto (HGF) using HepaRG (AID 2283505). The gist of the method: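 HepaRG, 48 h dosing, 8-pt half-log series from 100 uM in 0.5% DMSO, duplicates. Readout: TaqMan qRT-PCR of HGF mRNA, housekeeping-normalized; bidirectional curve fit vs DMSO baseline.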

Read-out in assay [5]: Insulin Like Growth Factor 1 (IGF1), IGF1 (gene 3479)
Put plainly: LTEA_HepaRG_IGF1: Life Technologies and Expression Analysis (LTEA) Assay for Insulin Like Growth Factor 1 (IGF1) using HepaRG (AID 2283506). In a few lines: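 Expression measured by TaqMan qRT-PCR on a Fluidigm array, with three housekeeping genes for normalisation, after 48 h treatment of HepaRG cells. Top concentration 100 uM with half-log steps, 0.5% DMSO vehicle, bidirectional fit.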

Read-out in assay [6]: Intercellular Adhesion Molecule 1 (ICAM1), ICAM1 (gene 3383)
The assay can be described thus: LTEA_HepaRG_ICAM1: Life Technologies and Expression Analysis (LTEA) Assay for Intercellular Adhesion Molecule 1 (ICAM1) using HepaRG (AID 2283507). The gist of the method:
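HepaRG, 48 h exposure, 8-pt half-log series from 100 uM, 0.5% DMSO vehicle, duplicates. Readout: TaqMan qRT-PCR mRNA, housekeeping-normalized (ACTB/GAPDH/POLR2A). Bidirectional curve fit vs DMSO baseline.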

Read-out in assay [7]: Insulin-like growth factor-binding protein 1 (IGFBP1), IGFBP1 (gene 3484)
The assay can be described thus: LTEA_HepaRG_IGFBP1: Life Technologies and Expression Analysis (LTEA) Assay for Insulin-like growth factor-binding protein 1 (IGFBP1) using HepaRG (AID 2283508). The gist of the method:
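qRT-PCR mRNA read-out (TaqMan, Fluidigm array), normalised to three housekeeping genes; HepaRG cells, 48 h exposure, 8-pt half-log series from 100 uM, 0.5% DMSO vehicle; bidirectional curve fit vs DMSO baseline.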

Read-out in assay [8]: Interleukin 6 (IL6), IL6 (gene 3569)
Put plainly: LTEA_HepaRG_IL6: Life Technologies and Expression Analysis (LTEA) Assay for Interleukin 6 (IL6) using HepaRG (AID 2283509). In a few lines:
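Changes in IL6 mRNA, up or down relative to 0.5% DMSO controls, were derived from concentration-response curves in human HepaRG cells treated for 48 h at up to 100 uM, with ACTB, GAPDH and POLR2A as normalizers.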

Read-out in assay [9]: Interleukin 6 Receptor (IL6R), IL6R (gene 3570)
Put plainly: LTEA_HepaRG_IL6R: Life Technologies and Expression Analysis (LTEA) Assay for Interleukin 6 Receptor (IL6R) using HepaRG (AID 2283510). In a few lines: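 IL6R transcript level by qRT-PCR after 48 h chemical exposure (8-point, half-log, max 100 uM, 0.5% DMSO vehicle) of HepaRG cells in serum-free induction medium. Normalized to three housekeeping genes; curves fitted in both directions relative to DMSO.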

Read-out in assay [10]: Potassium channel subfamily K member 1 (KCNK1), KCNK1 (gene 3775)
The assay can be described thus: LTEA_HepaRG_KCNK1: Life Technologies and Expression Analysis (LTEA) Assay for Potassium channel subfamily K member 1 (KCNK1) using HepaRG (AID 2283511). The gist of the method:
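Human HepaRG cultures receive test chemicals for 48 h in 0.5% DMSO, top concentration 100 uM with half-log dilutions. Induction or suppression of KCNK1 mRNA relative to DMSO is derived by bidirectional fitting of qRT-PCR data.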

Read-out in assay [11]: Keratin 19 (KRT19), KRT19 (gene 3880)
Put plainly: LTEA_HepaRG_KRT19: Life Technologies and Expression Analysis (LTEA) Assay for Keratin 19 (KRT19) using HepaRG (AID 2283512). In a few lines: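 HepaRG, 48 h chemical exposure, 8-pt half-log CRC from 100 uM, 0.5% DMSO vehicle, duplicates. Readout: TaqMan qRT-PCR of KRT19 mRNA, housekeeping-normalized (ACTB/GAPDH/POLR2A). Bidirectional fit vs DMSO baseline.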

Read-out in assay [12]: JUN Transcription Factor, JUN (gene 3725)
Put plainly: LTEA_HepaRG_JUN: Life Technologies and Expression Analysis (LTEA) Assay for JUN Transcription Factor using HepaRG (AID 2283513). The gist of the method: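 mRNA measured by TaqMan qRT-PCR after 48 h chemical exposure of HepaRG cultures; normalization to three housekeeping genes. Duplicate eight-point half-log curves from 100 uM in 0.5% DMSO; gain or loss fitted against DMSO baseline.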

Read-out in assay [13]: MicroRNA 122 (MIR122), gene 406906
The assay can be described thus: LTEA_HepaRG_MIR122: Life Technologies and Expression Analysis (LTEA) Assay for MicroRNA 122 (MIR122) using HepaRG (AID 2283516). Further: the transcript read is the microRNA miR-122. In a few lines:
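Expression measured by microfluidic qRT-PCR with three housekeeping genes for normalisation, after 48 h treatment of HepaRG cultures. Eight concentrations (top 100 uM, half-log steps, 0.5% DMSO vehicle) in duplicate; gain or loss fitted relative to vehicle.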

Read-out in assay [14]: matrix metalloproteinase-10 (MMP10), MMP10 (gene 4319)
The assay can be described thus: LTEA_HepaRG_MMP10: Life Technologies and Expression Analysis (LTEA) Assay for matrix metalloproteinase-10 (MMP10) using HepaRG (AID 2283517). The gist of the method: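 In differentiated HepaRG cultures kept in 0.5% DMSO, test chemicals act for 48 h over an eight-point range with a top dose of 100 uM. Expression is then quantified by TaqMan RT-PCR against ACTB, GAPDH and POLR2A.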

Read-out in another assay: MYC, MYC (gene 4609)
Put plainly: LTEA_HepaRG_MYC: Life Technologies and Expression Analysis (LTEA) Assay for MYC using HepaRG (AID 2283518). In a few lines: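 qRT-PCR read-out of MYC transcript (Fluidigm TaqMan, housekeeping-normalized) after 48 h chemical exposure of HepaRG cells; eight concentrations, top 100 uM, half-log steps. Bidirectional curve fitting against 0.5% DMSO vehicle baseline.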

Read-out in assay [15]: matrix metalloproteinase-3 (MMP3), MMP3 (gene 4314)
Put plainly: LTEA_HepaRG_MMP3: Life Technologies and Expression Analysis (LTEA) Assay for matrix metalloproteinase-3 (MMP3) using HepaRG (AID 2283519). The gist of the method: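 Human liver HepaRG cultures received chemicals (top concentration 100 uM, 0.5% DMSO) for 48 h in duplicate. MMP3 mRNA induction or loss was then assessed via TaqMan qRT-PCR with housekeeping-gene normalisation.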

Read-out in assay [16]: Paternally Expressed 10 (PEG10), PEG10 (gene 23089)
The assay can be described thus: LTEA_HepaRG_PEG10: Life Technologies and Expression Analysis (LTEA) Assay for Paternally Expressed 10 (PEG10) using HepaRG (AID 2283520). The gist of the method:
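PEG10 transcript measured by Fluidigm qRT-PCR, normalized to three housekeeping genes, in HepaRG cells treated 48 h (highest 100 uM, half-log steps, 0.5% DMSO vehicle). Cells plated 48 h before switching to serum-free induction medium.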

Read-out in assay [17]: Lipase C (LIPC), LIPC (gene 3990)
Put plainly: LTEA_HepaRG_LIPC: Life Technologies and Expression Analysis (LTEA) Assay for Lipase C (LIPC) using HepaRG (AID 2283514). The gist of the method:
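In this multiplexed gene-expression screen, human HepaRG cultures received test chemicals for 48 h across eight concentrations with 100 uM highest, in duplicate. Values reflect LIPC mRNA induction or suppression versus DMSO vehicle, from normalized qRT-PCR.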

Hypoxia-inducible factor 1-alpha (Homo sapiens), sequence (Q16665 whole entry, looked up): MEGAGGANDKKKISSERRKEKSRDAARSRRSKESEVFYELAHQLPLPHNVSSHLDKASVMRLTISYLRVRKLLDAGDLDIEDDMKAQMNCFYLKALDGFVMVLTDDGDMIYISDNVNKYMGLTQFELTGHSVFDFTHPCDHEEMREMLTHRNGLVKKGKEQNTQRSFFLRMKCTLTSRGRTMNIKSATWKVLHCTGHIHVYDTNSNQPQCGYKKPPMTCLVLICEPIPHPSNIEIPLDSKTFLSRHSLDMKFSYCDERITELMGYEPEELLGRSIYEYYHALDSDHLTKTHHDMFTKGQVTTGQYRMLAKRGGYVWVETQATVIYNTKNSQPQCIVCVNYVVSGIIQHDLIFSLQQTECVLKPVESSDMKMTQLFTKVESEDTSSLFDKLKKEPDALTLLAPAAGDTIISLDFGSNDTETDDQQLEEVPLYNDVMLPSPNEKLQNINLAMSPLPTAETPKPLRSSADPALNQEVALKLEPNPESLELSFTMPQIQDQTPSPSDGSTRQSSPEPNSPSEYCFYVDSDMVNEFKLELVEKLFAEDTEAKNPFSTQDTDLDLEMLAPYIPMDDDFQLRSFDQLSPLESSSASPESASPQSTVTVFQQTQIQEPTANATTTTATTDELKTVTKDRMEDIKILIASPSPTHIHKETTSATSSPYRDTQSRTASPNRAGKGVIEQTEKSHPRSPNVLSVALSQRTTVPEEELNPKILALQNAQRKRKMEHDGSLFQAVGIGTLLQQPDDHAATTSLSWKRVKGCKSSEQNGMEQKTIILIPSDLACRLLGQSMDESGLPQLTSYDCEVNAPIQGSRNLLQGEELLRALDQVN

For the compound `CN(C)C(=O)Cl`, the outcome (in [1]; in [2]; in assay [3]; in assay [4]; with HGF (gene 3082); in assay [5]) was inactive. The result in assay [6], in assay [7], in assay [8], in [9], in assay [10] and in [11] was inactive. Moreover, the outcome was “inactive” in [12]; “inactive” in assay [13]; “inactive” in assay [14]; “inactive” in the assay with MYC, MYC (gene 4609); “inactive” in [15]; “inactive” in assay [16].
On to `CC(Cl)(Cl)C(=O)O`, for which the call (in assay [1]; in [2]; in assay [3]; in assay [4]; in the assay with HGF (gene 3082); in [5]) was inactive. Besides, the compound was called inactive in assay [6], in [7], in assay [8], in assay [9], in [10] and in assay [11]. Further, the outcome in assay [12] was “inactive”; in [13], “inactive”; in assay [14], “inactive”; with MYC, MYC (gene 4609), “inactive”; in assay [15], “inactive”; in assay [16], “inactive”.
`CCC(C)(C)c1ccc(O)cc1`: the call (in assay [1]; in assay [2]; in [3]; in assay [4]; with HGF (gene 3082); in [5]) was inactive. Further, the outcome in [6], in [7], in assay [8], in assay [9], in [10] and in [11] was inactive. Further, the outcome in [12] was “inactive”; in assay [17] it was “inactive”; in assay [13] it was “inactive”; in assay [14] it was “inactive”; in the assay with MYC, MYC (gene 4609) it was “inactive”; in assay [15] it was “inactive”. Moreover, in assay [16], the compound was called inactive.
On to `Nc1cc2c3c(c1)C(c1ccccc1)=N[C@@H](NC(=O)c1cccnc1)C(=O)N3CC2`, for which the call (in assay [1]; in assay [2]; in [3]; in assay [4]; with HGF (gene 3082); in assay [6]) was inactive. The result in assay [7], in assay [8], in assay [9], in assay [10], in assay [11] and in assay [12] was inactive. For the same compound, the outcome in assay [17] is “inactive”; in assay [13], “inactive”; in assay [14], “inactive”; with MYC, MYC (gene 4609), “inactive”; in assay [15], “inactive”; in [16] it was “inactive”. For the same compound, the AC50 in assay [5] is 11.8 µM (active).
Take `CCOS(=O)(=O)OCC`: the result (in assay [1]; in [2]; in [3]; in assay [4]; in the assay with HGF (gene 3082); in assay [5]) was inactive. The compound was classed as inactive in [6], in [7], in assay [8], in assay [9], in assay [10] and in assay [11]. Further, the outcome was “inactive” in assay [12]; “inactive” in assay [13]; “inactive” in assay [14]; “inactive” in the assay with MYC, MYC (gene 4609); “inactive” in [15]; “inactive” in [16].
